Assay results from article PMC4336329 (PLoS ONE, 2015).
About 14,000 (4.5%) of roughly 310,000 compounds showed an effect of 50% or more. Effects have a minus sign here. For the sample, strong results were picked, then their nearest neighbours and some compounds at random.

Each compound was assayed against human ether-à-go-go-related gene (hERG) potassium channel (human, UniProt Q12809) (assay: primary screen, population patch clamp on CHO cells stably expressing hERG; higher = less effect of the substance).
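Also: peak tail current of the secondary pulse compared with the same well before compound.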

human ether-à-go-go-related gene (hERG) potassium channel, sequence (Q12809 whole entry, looked up): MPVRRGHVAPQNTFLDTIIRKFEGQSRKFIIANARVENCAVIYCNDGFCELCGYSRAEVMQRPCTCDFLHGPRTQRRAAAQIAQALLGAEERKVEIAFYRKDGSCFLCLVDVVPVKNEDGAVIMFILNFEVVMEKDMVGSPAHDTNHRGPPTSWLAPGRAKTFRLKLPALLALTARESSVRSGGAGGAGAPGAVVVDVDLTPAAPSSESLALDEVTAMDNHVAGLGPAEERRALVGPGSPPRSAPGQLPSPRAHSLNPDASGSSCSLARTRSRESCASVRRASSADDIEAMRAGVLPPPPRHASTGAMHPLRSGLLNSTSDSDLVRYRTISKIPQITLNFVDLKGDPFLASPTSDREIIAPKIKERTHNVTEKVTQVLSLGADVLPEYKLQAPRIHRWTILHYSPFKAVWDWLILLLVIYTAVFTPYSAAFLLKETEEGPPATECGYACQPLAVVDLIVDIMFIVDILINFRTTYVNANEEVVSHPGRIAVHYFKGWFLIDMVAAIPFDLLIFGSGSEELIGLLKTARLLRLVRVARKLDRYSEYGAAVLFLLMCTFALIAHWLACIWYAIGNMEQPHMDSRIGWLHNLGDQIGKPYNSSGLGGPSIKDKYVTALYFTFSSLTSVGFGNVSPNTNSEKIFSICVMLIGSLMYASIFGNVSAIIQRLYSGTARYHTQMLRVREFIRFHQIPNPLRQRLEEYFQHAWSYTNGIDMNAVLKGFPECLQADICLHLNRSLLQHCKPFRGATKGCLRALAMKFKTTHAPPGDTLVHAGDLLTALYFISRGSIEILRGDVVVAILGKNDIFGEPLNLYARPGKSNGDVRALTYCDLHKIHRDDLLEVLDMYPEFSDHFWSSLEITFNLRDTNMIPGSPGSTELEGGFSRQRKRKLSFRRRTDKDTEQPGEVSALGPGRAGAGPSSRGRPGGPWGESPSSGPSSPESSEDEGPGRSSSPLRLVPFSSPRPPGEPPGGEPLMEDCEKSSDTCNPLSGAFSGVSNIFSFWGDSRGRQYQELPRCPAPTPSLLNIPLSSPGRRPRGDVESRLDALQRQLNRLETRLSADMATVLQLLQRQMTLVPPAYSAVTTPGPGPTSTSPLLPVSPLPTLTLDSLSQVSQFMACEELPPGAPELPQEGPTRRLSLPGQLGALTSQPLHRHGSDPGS

Going from Cc1cc(C)[n+](Cc2ccccc2)cc1C(N)=O.[Cl-] to O=C(COc1cccc(Cl)c1)NCc1ccccc1, the “hERG current change (%, negative = inhibition) at 10uM” value rises from 16.6% to 18.9%.

Compared with N#Cc1cc(Nc2c(N)nc[nH]c2=O)c([N+](=O)[O-])cc1C#N, COc1cc(C2NC(=O)NC(c3ccccc3)=C2C(C)=O)ccc1OCC#N (stereo not shown) is lower in “hERG current change (%, negative = inhibition) at 10uM” value: 8.95% for the first, -8.43% for the second.

Going from O=C(O)CCN1C(=O)c2ccc(NC(=O)Cc3ccc(Cl)cc3)cc2C1=O to CCN(CC(=O)NCc1ccc(Cl)cc1)C(=O)CSc1cc(C)ccc1C, the “hERG current change (%, negative = inhibition) at 10uM” value falls from 3.94% to -47.5%.

Compared with CC(=O)c1cc(-c2ccccc2)n(CC(=O)N2CCCC2)c1C, O=C(c1cc([N+](=O)[O-])ccc1N1CCCC1)N1CCCC1 is lower in “hERG current change (%, negative = inhibition) at 10uM” value: 13.3% for the first, -0.904% for the second.

Compared with CCn1c(SCC(=O)Nc2ccccc2F)nnc1-c1cnccn1, CCn1c(SCC(=O)Nc2ccc(F)cc2)nnc1-c1cnccn1 is lower in “hERG current change (%, negative = inhibition) at 10uM” value: -34.9% for the first, -56.8% for the second.

Compared with C=CCn1c(SCC(=O)Nc2cc(C)ccc2C)nnc1-c1cnccn1, C=CCn1c(SCC(=O)Nc2ccc(F)cc2F)nnc1-c1cnccn1 is lower in “hERG current change (%, negative = inhibition) at 10uM” value: -14.4% for the first, -58.8% for the second.

Compared with CCn1c(SCC(=O)Nc2ccc3c(c2)OCCO3)nnc1-c1ccccn1, CCn1c(SCC(=O)Nc2ccc(C)cc2)nnc1-c1ccccn1 is lower in “hERG current change (%, negative = inhibition) at 10uM” value: -16.1% for the first, -59.1% for the second.

First: CCn1c(SCC(=O)Nc2ccc(C)cc2)nnc1-c1cnccn1
Second: Cc1ccc(NC(=O)CSc2nnc(-c3ccccn3)n2C)cc1
The “hERG current change (%, negative = inhibition) at 10uM” value of the first is lower: -31.8% for the first, -28.1% for the second.

Compared with C=CCn1c(SCC(=O)Nc2cccc3ccccc23)nnc1-c1cnccn1, O=C(COc1cccc2cccnc12)NNC(=S)Nc1ccccc1 is higher in “hERG current change (%, negative = inhibition) at 10uM” value: -39.9% for the first, -25.8% for the second.

First: CN1CCN(C(=O)c2ccc(C3SCC(=O)N3Cc3ccco3)cc2)CC1 (stereo not shown)
Second: CCn1cc(C(=O)N2CCc3ccccc3C2)c(=O)c2cc(S(=O)(=O)N3CCCCC3)ccc21
The “hERG current change (%, negative = inhibition) at 10uM” value of the first is higher: 6.13% for the first, -40.7% for the second.

First: CCOc1ccc(/C=N/NC(=O)c2csc(C)c2C)c(OCC)c1
Second: CCOc1ccc(CCNC(=O)COC(=O)c2ccc(OC)c(OC)c2OC)cc1OCC
The “hERG current change (%, negative = inhibition) at 10uM” value of the first is lower: 6.43% for the first, 12.2% for the second.

Compared with Cc1ccc(S(=O)(=O)NCCC(=O)Nc2cc(S(=O)(=O)N(C)C)ccc2C)cc1C, CC(=O)N1CCOc2ccc(S(=O)(=O)NCCc3ccc(S(N)(=O)=O)cc3)cc21 is higher in “hERG current change (%, negative = inhibition) at 10uM” value: -7.95% for the first, 12.2% for the second.

First: CCN1CC(CN(C)Cc2nc(-c3ccc(Cl)cc3)no2)CC1=O (stereo not shown)
Second: CCN1CC(CN(C)Cc2nc(-c3ccc(C(F)(F)F)cc3)no2)CC1=O (stereo not shown)
The “hERG current change (%, negative = inhibition) at 10uM” value of the first is lower: -59.1% for the first, -28.9% for the second.

First: CCN1CC(CN(C)Cc2nc(-c3ccc(C(F)(F)F)cc3)oc2C)CC1=O (stereo not shown)
Second: CCN1CC(CN(C)Cc2nc(-c3ccco3)oc2C)CC1=O (stereo not shown)
The “hERG current change (%, negative = inhibition) at 10uM” value of the first is lower: -51.5% for the first, 10.4% for the second.

Going from CCN1CC(CN(C)Cc2nc(-c3ccc(OC)c4ccccc34)oc2C)CC1=O (stereo not shown) to CCN1CC(CN(C)Cc2nc(-c3cccs3)no2)CC1=O (stereo not shown), the “hERG current change (%, negative = inhibition) at 10uM” value rises from -37.2% to 3.65%.

Compared with Cc1cc(O)c(NC(=O)c2ccc(Br)o2)cc1C, COc1ccccc1C(=O)Nc1cc(C)on1 is higher in “hERG current change (%, negative = inhibition) at 10uM” value: -7.04% for the first, 7.07% for the second.

Compared with COc1ccc(N2CCN(C(=O)CN(c3cccc(OC)c3)S(=O)(=O)c3ccccc3)CC2)cc1, COc1ccc2c(c1)CCCN2S(=O)(=O)c1ccc(Cl)cc1 is higher in “hERG current change (%, negative = inhibition) at 10uM” value: -19.4% for the first, 9.65% for the second.

First: CC(=O)OC1CC2(C)C(=O)CCC2C2CCc3cc(O)ccc3C12 (stereo not shown)
Second: CN(C)S(=O)(=O)c1ccc(Cl)c(NC(=O)COC(=O)C2CCCO2)c1 (stereo not shown)
The “hERG current change (%, negative = inhibition) at 10uM” value of the first is lower: 1.59% for the first, 5.01% for the second.

First: Cc1ccc(Nc2cccc(C(F)(F)F)c2)nn1
Second: COc1cccc(NC(=O)NCc2ccc(F)cc2)c1
The “hERG current change (%, negative = inhibition) at 10uM” value of the first is higher: -0.351% for the first, -5.73% for the second.

Compared with COc1ccc2c(c1)CCCN2C(N)=Nc1ccc(Cl)cc1, COc1ccc2c(c1)CCCN2C(N)=O is higher in “hERG current change (%, negative = inhibition) at 10uM” value: -63.7% for the first, 17.4% for the second.

Going from Cc1ccc(NC(=O)CN(C)C(=O)C(Sc2ccccc2)c2ccccc2)cc1 (stereo not shown) to CN(CC(=O)Nc1ccc(F)cc1)C(=O)COC(=O)CSc1ccc(F)cc1, the “hERG current change (%, negative = inhibition) at 10uM” value falls from 2.05% to -16%.

Going from CC(=O)O[C@H]1C(=O)[C@@]2(C)C([C@H](OC(=O)c3ccccc3)[C@]3(O)C[C@H](OC(=O)[C@H](O)[C@@H](NC(=O)Cc4ccccc4)c4ccccc4)C(C)=C1C3(C)C)[C@]1(OC(C)=O)CO[C@@H]1C[C@@H]2O (stereo partly shown) to CCN(CC(=O)NCc1ccc(F)cc1)C(=O)c1ccc(C(=O)c2ccccc2)cc1, the “hERG current change (%, negative = inhibition) at 10uM” value falls from 16.6% to -42.3%.

Going from CCn1cc(C(=O)NCCCN2CCCC2)c(=O)c2cc(S(=O)(=O)N3CCc4ccccc4C3)ccc21 to CCn1cc(C(=O)NCCCN2CCCCCC2)c(=O)c2cc(S(=O)(=O)N3CCc4ccccc4C3)ccc21, the “hERG current change (%, negative = inhibition) at 10uM” value falls from -8.75% to -77.7%.

Compared with CCn1cc(C(=O)N2CCc3ccccc32)c(=O)c2cc(S(=O)(=O)N3CCCCCC3)ccc21, CCn1cc(C(=O)N2CCc3ccccc32)c(=O)c2cc(S(=O)(=O)N3CC(C)CC(C)C3)ccc21 (stereo not shown) is higher in “hERG current change (%, negative = inhibition) at 10uM” value: -67.1% for the first, -43.8% for the second.

Compared with CCOCCCNC(=O)c1cn(CC)c2ccc(S(=O)(=O)N3CCCC3)cc2c1=O, CCn1cc(C(=O)NCCCOC)c(=O)c2cc(S(=O)(=O)N3CCCC3)ccc21 is higher in “hERG current change (%, negative = inhibition) at 10uM” value: -6.08% for the first, -4.05% for the second.

Compared with CCn1cc(C(=O)NCCCOC)c(=O)c2cc(S(=O)(=O)N3CCC(C)CC3)ccc21, CCOCCCNC(=O)c1cn(CC)c2ccc(S(=O)(=O)N3CCC(C)CC3)cc2c1=O is lower in “hERG current change (%, negative = inhibition) at 10uM” value: -10.3% for the first, -22.6% for the second.

First: CCC1CCCCN1CCCNC(=O)c1cn(CC)c2ccc(S(=O)(=O)N3CCc4ccccc4C3)cc2c1=O (stereo not shown)
Second: CCn1cc(C(=O)NCCCN2CCCC(C)C2)c(=O)c2cc(S(=O)(=O)N3CCc4ccccc4C3)ccc21 (stereo not shown)
The “hERG current change (%, negative = inhibition) at 10uM” value of the first is higher: -72% for the first, -75.7% for the second.

First: CCC1CCCCN1CCCNC(=O)c1cn(C)c2ccc(S(=O)(=O)N3CCOCC3)cc2c1=O (stereo not shown)
Second: COc1ccc(S(=O)(=O)N2CCOCC2)cc1C(=O)Nc1cc(C)on1
The “hERG current change (%, negative = inhibition) at 10uM” value of the first is higher: 21.3% for the first, 2.19% for the second.

First: COc1cc(N2CCOCC2)ccc1/C=C1\C(=O)NC(=O)N(Cc2ccc3c(c2)OCO3)C1=O
Second: Cc1ccc([C@@H]2[C@@H]3C(=O)N(C)C(=O)[C@@H]3[C@]3(Cc4ccccc4)C(=O)N(CCO)CC(=O)N23)o1
The “hERG current change (%, negative = inhibition) at 10uM” value of the first is higher: 16.5% for the first, 0.221% for the second.

First: CCn1c(SCC#N)nc2ccccc2c1=O
Second: CN(C)C(=O)CSc1nnc(NC(=O)CCc2ccccc2)s1
The “hERG current change (%, negative = inhibition) at 10uM” value of the first is higher: 2.7% for the first, -5.24% for the second.

Going from CCc1c(C)sc(NC(=O)c2cc(-c3ccc(O)cc3)on2)c1C#N to CCN(CC(=O)NCc1ccc(Cl)cc1)C(=O)c1cnc(Cl)c(Cl)c1, the “hERG current change (%, negative = inhibition) at 10uM” value falls from 11.2% to 5.29%.

Going from O=C(CCc1nnc2ccc(NCc3ccco3)nn12)Nc1ccc(F)cc1F to CN(CC(=O)NCc1ccc(F)cc1)Cc1cccc(Cl)c1, the “hERG current change (%, negative = inhibition) at 10uM” value rises from -4.76% to 4.92%.

Going from COc1ccc(OC)c(C2=NOC(C(=O)Nc3cc(C)on3)C2)c1 (stereo not shown) to COc1ccc(NC(=O)CSc2nc(SC)ns2)c(OC)c1, the “hERG current change (%, negative = inhibition) at 10uM” value falls from 17.2% to 2.53%.

Compared with O=C(CCc1nc2sc3c(c2c(=O)[nH]1)CCCC3)Nc1ccccc1Cl, O=C(COc1ccc(Cl)cc1Br)NC(=O)NCc1ccccc1 is higher in “hERG current change (%, negative = inhibition) at 10uM” value: 7.93% for the first, 13.3% for the second.

Compared with CC(=O)c1cccc(NC(=O)N2CC(C)OC(C)C2)c1 (stereo not shown), CCc1cccc(C)c1NC(=O)C1CCCN(S(C)(=O)=O)C1 (stereo not shown) is higher in “hERG current change (%, negative = inhibition) at 10uM” value: 10.4% for the first, 23.6% for the second.

Compared with Cc1ccc(NC(=O)OCCNC(=O)c2ccncc2)cc1, Cc1cc(Cl)ccc1OCC(=O)NCc1ccncc1 is lower in “hERG current change (%, negative = inhibition) at 10uM” value: 8.86% for the first, -8.3% for the second.

First: CCN(CC(=O)NCc1ccc(Cl)cc1)C(=O)COc1cccc(Cl)c1
Second: CCN(CC(=O)NCc1ccc(Cl)cc1)C(=O)COc1ccc(Cl)cc1Br
The “hERG current change (%, negative = inhibition) at 10uM” value of the first is lower: -73.5% for the first, -67.7% for the second.

Compared with CCOc1ncccc1C(=O)N(CC)CC(=O)NCc1ccc(Cl)cc1, CCN(CC(=O)NCc1ccc(Cl)cc1)C(=O)COc1ccc(C)cc1C is lower in “hERG current change (%, negative = inhibition) at 10uM” value: 1.69% for the first, -78.4% for the second.

Going from CCN(CC(=O)NCc1ccc(F)cc1)C(=O)C(C)Oc1cccc(Cl)c1 (stereo not shown) to CCN(CC(=O)NCc1ccc(F)cc1)CC(O)COCc1cccc(OC)c1 (stereo not shown), the “hERG current change (%, negative = inhibition) at 10uM” value falls from -54.4% to -60.6%.

Going from O=C(OCc1csc(-c2ccccc2)n1)c1ccccc1O to COc1cccc(CN(C)CC(=O)NCc2ccc(C)cc2)c1.O=C(O)C(=O)O, the “hERG current change (%, negative = inhibition) at 10uM” value falls from 29.6% to -49.3%.

Going from CC1CCC(NC(=O)CSc2nnnn2C)CC1 (stereo not shown) to COc1ccc(C2=NS(=O)(=O)N(C)C(C(=O)NC3CCCC3)=C2)cc1, the “hERG current change (%, negative = inhibition) at 10uM” value falls from 6.96% to 2.43%.

First: Cc1cc(C)n2nc(SCc3nnc(SCc4ccccc4)s3)nc2n1
Second: Cc1cc(C)n2nc(SCc3nnc(SCc4ccccc4Cl)s3)nc2n1
The “hERG current change (%, negative = inhibition) at 10uM” value of the first is lower: -28.6% for the first, 9.19% for the second.

Compared with COc1cccc(CSc2nc3nc(C)cc(C)n3n2)c1, Cc1cccc(CSc2nc3nc(C)cc(C)n3n2)c1 is lower in “hERG current change (%, negative = inhibition) at 10uM” value: -4.72% for the first, -27.9% for the second.

Compared with COc1cccc(CSc2nnc(CSc3nc4nc(C)cc(C)n4n3)s2)c1, Cc1cc(C)n2nc(SCc3nnc(SCc4ccccc4C)s3)nc2n1 is lower in “hERG current change (%, negative = inhibition) at 10uM” value: -54.4% for the first, -64.9% for the second.
